# MPTP block = mitochondrial permeability transition pore inhibitors, primary screen, biochemical, isolated mouse mitochondria, absorbance; Ca2+ swelling absorbance, 30 min; inhibition, % at 10 µM; 1.4% of 360,000 active; AID 602449, 2012;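 active = inhibition of 50% or more, scaled per plate between neutral and stimulator controls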
# H9c2 TAG inh = inhibitors of triacylglycerol accumulation, primary screen, cell-based, uHTS, fluorescence, H9c2; 0.66% of 230,000 active; inhibition, % at 12.5 µM; H9c2 cells, Nile Red lipid (TAG) fluorescence; cells loaded with 200 µM oleic acid;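 active = pattern-corrected inhibition of lipid staining of at least 50% with the nuclear-stain viability signal not falling by more than 50%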
# aDG glyco up = activators of alpha-DG glycosylation, primary screen, uHTS, Pro5-aDG cells, AlphaScreen; alpha-DG glycosylation AlphaScreen (IIH6); 0% Pro5, 100% B10-LARGE cell signal; activation, % at 10 µM; 0.22% of 360,000 active;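 active = activation of at least 8% versus controls, or a plate z-score of at least 8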;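 note: Pro5 are CHO cells carrying HIG-tagged alpha-DG that lacks glycosylation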
# NadD inh = inhibitors of S. aureus NadD, primary screen, biochemical, colorimetric, uHTS; AID 602399, 2012; Nicotinate-nucleotide adenylyltransferase NadD (Staphylococcus aureus N315); purified NadD enzyme, colorimetric absorbance read-out; 0.78% of 360,000 active; inhibition, % at 20 µM; in the data active = inhibition above about 26%
# Numbers stand for hits; i = inactive; nt = no result shown. Hits are enriched below; roughly 2.7% of the tested compounds scored in any of these assays.
SMILES,MPTP block,H9c2 TAG inh,aDG glyco up,NadD inh
O=C1C(=O)N(CNc2ccccn2)c2ccccc21,i,59,i,i
CCCCCCCCCCOC(=O)Cn1c(COc2ccccc2C)[n+](C)c2ccccc21,i,nt,i,i
Nc1ccc(CCn2ccnc2)cc1,i,nt,i,34.3
COc1cc(OC)c2c(-c3ccccc3)cc(=O)oc2c1C(CCN1CCCC(C)C1)c1ccc(N(C)C)cc1 (configuration not stated),i,94.2,i,i
COc1ccc(Cn2c(=O)oc3ccccc32)cc1OC,i,i,i,i
Oc1ccc(/C=N/Nc2nc(-c3cccnc3)nc3ccccc23)c(O)c1,i,i,i,39.3
OCCCNc1cc(-c2ccnc(Nc3cccc(Cl)c3)n2)ccn1,i,89.6,i,i
CCOC(=O)c1c2c(n(-c3ccc(OC)cc3)c1C)C(=O)C(=O)c1ccccc1-2,i,71.0,i,i
C/C(=N\NC(=O)c1nnn(-c2nonc2N)c1CN(C)c1ccccc1)c1ccccc1O,i,nt,i,36.1
O=C1N(Cc2ccccc2)c2ccc(Br)cc2[C@]12C[C@H](O)CO2,i,nt,i,nt
N=C1/C(=C/c2ccc(OCc3ccccc3F)cc2)C(=O)N=C2SC(CC(=O)N3CCOCC3)=NN12,i,nt,i,33.2
CCSc1nnc(NC(=O)c2cccc(OCc3c(C)noc3C)c2)s1,i,i,i,i
COC(=O)C1=C(C)NC(=O)/C1=C\c1cc(C)n(-c2cc(C)cc(C)c2)c1C,i,i,i,31.7
CCc1ccc(S(=O)(=O)Nc2cc(SCC(=O)O)c(O)c3ccccc23)cc1,i,i,8.1,i
O=C(CN1CCCC1)Nc1ccc(-c2nc3cc(NC(=O)CN4CCCC4)ccc3o2)cc1,i,51.8,i,i
Cc1cccc(NC(=O)Cn2c(O)c(N=NC(=O)c3ccccc3O)c3ccccc32)c1,i,nt,i,35
O=C(/C=C1\OCc2ccccc21)c1ccccc1,i,nt,i,nt
CC(=O)OC[C@@H]1CN(Cc2ccccc2)C[C@H](n2cnc3c(N(C)C(C)C)ncnc32)O1,i,i,i,i
COc1ccc(CCC(=O)N2c3ccccc3N=C(c3ccc(C(F)(F)F)cc3)C2C(=O)NC(C)C)cc1 (configuration not stated),i,nt,i,nt
O=C(O)c1ccc(N/N=C/c2ccc(-c3cccc(Cl)c3)o2)cc1,i,84.2,i,i
CCN(c1ccc(NC(=O)c2ccc(N3CCCC3=O)cc2)cc1)C(C)C,i,i,i,i
COC(=O)CSc1nc(N)c2c3c(sc2n1)C(c1ccccc1)SC(c1ccccc1)C3 (configuration not stated),i,nt,i,50
O=C(c1cccs1)N1CCN(S(=O)(=O)c2cccc(Cl)c2Cl)CC1,i,i,i,i
O=C(N/N=C/c1cc(Cl)cc(Cl)c1O)c1ccncc1,i,65,i,i
O=C(CSc1nnc(C2CC2)n1C1CC1)c1cc(F)ccc1F,i,i,i,i
SMILES,MPTP block,H9c2 TAG inh,aDG glyco up,NadD inh
CCC(C)(C)c1nnc(NC(=O)CCC2CCCCC2)s1,i,i,i,i
COc1ccc(CCNC(=O)CN2CCN(Cc3ccccc3F)C2=O)cc1OC,i,i,i,i
O=[N+]([O-])c1ccc(CN2[C@H](COCc3ccccc3)[C@@H](N3CCCC3)CS2(=O)=O)cc1,i,nt,i,i
CCC1=NN2C(=N)/C(=C/c3ccc(OS(=O)(=O)c4ccccc4)cc3)C(=O)N=C2S1,i,nt,i,34.4
CC(C)CCCCCCCCCCCCC(=O)NCC(=O)NC1C(C)OC(Nc2ncnc3nc[nH]c23)C(O)C1O (configuration not stated),i,72,i,i
Cc1cc2nc(-c3cccc(Cl)c3)c(Cc3ccccc3)n2c(C)c1Br,i,nt,i,i
N#C/C(=C\c1ccc(N2CCCC2)c([N+](=O)[O-])c1)c1nc2ccccc2[nH]1,i,nt,i,31.5
COc1ccc(CNC(=O)/C=C/[C@H]2O[C@@H](n3cc(C)c(=O)[nH]c3=O)C[C@@H]2O)cc1,i,nt,i,i
Cc1nc(CCNC(=O)Cc2ccc(F)cc2)cs1,i,i,i,i
O=C(N/N=C/c1ccc(Cl)cc1Cl)c1ccncc1,i,nt,i,i
Oc1ccc(/C=N/Nc2cc(N3CCCC3)nc(N3CCCC3)n2)cc1O,i,nt,i,36.4
